Measurements: the supplement of paper PMC9262897, “Low-cost anti-mycobacterial drug discovery using engineered E. coli” (Nature Communications, 2022)
Where a name gives a salt, the structure may show the parent alone. ± gives the standard deviation of the averaged measurements.

test system: E. coli TESEC Alr+ wild-type control; assay: growth (OD600 after 10 h); higher = more growth (less inhibition); settings: compound 0.1 mM; raw OD600 reference: median of DMSO wells 0.49, cell-free background 0.052
Method: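 TESEC Mtb Alr E. coli (ΔaraC ΔtolC ΔentC Δalr ΔdadX, arabinose-inducible Mtb Alr) or the Alr+ wild-type control strain, grown in defined M9-fructose medium without D-alanine in 96-well plates with Prestwick library compounds at 0.1 mM and 1% DMSO. Low Alr induction is 0.1 µM arabinose and high induction is 10 mM arabinose.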

| SMILES | growth |
| --- | --- |
| CC(C)NCC(O)c1ccc2ccccc2c1 (stereo not given) [Pronethalol hydrochloride] | 0.473 ± 0.048 |
| Clc1ccc(Cn2c(CN3CCCC3)nc3ccccc32)cc1 [Clemizole hydrochloride] | 0.452 ± 0.049 |
| NC(=O)c1cccnc1 [Nicotinamide] | 0.509 ± 0.11 |
| COC(=O)[C@H]1[C@H]2C[C@@H]3c4[nH]c5cc(OC)ccc5c4CCN3C[C@H]2C[C@@H](OC(=O)c2cc(OC)c(OC)c(OC)c2)[C@@H]1OC [Reserpine] | 0.467 ± 0.014 |
| CC1=C(C(=O)O)N2C(=O)[C@@H](NC(=O)[C@H](N)c3ccc(O)cc3)[C@H]2SC1 [Cefadroxil] | 0.606 ± 0.045 |
| Nc1nc(=O)c2nc(CNc3ccc(C(=O)N[C@@H](CCC(=O)O)C(=O)O)cc3)cnc2[nH]1 [Folic acid] | 0.446 ± 0.02 |
| OCCN1C[C@H](O)[C@@H](O)[C@H](O)[C@H]1CO [Miglitol] | 0.583 ± 0.098 |
| COC(c1ccccc1)(c1ccccc1)[C@H](Oc1nc(C)cc(C)n1)C(=O)O [Ambrisentan] | 0.535 ± 0.022 |
| COc1cc(C(=O)OCCCN2CCCN(CCCOC(=O)c3cc(OC)c(OC)c(OC)c3)CC2)cc(OC)c1OC [Dilazep dihydrochloride] | 0.416 ± 0.034 |
| CO/N=C(\C(=O)N[C@@H]1C(=O)N2C(C(=O)O)=C(COC(N)=O)CS[C@H]12)c1ccco1 [Cefuroxime sodium salt] | 0.0629 ± 0.0034 |
| Nc1nc(/C(=C/CC(=O)O)C(=O)N[C@@H]2C(=O)N3C(C(=O)O)=CCS[C@H]23)cs1 [Ceftibuten] | 0.252 ± 0.016 |
| NC1CCN(c2c(F)cc3c(=O)c(C(=O)O)cn(C4CC4)c3c2Cl)C1 (stereo not given) [Clinafloxacin] | 0.05277 ± 0.00038 |
| Cc1ccc(NC(=O)c2ccc(CN3CCN(C)CC3)cc2)cc1Nc1nccc(-c2cccnc2)n1 [Imatinib] | 0.455 ± 0.046 |
| OC[C@H]1O[C@@H](Oc2ccc(O)cc2)[C@H](O)[C@@H](O)[C@@H]1O [Arbutin] | 0.499 ± 0.077 |
| c1ccc(C2CN3CCSC3=N2)cc1 (stereo not given) [Tetramisole hydrochloride] | 0.529 ± 0.087 |
| CCN(CC)C(C)CN1c2ccccc2Sc2ccccc21 (stereo not given) [Ethopropazine hydrochloride] | 0.469 ± 0.026 |
| Brc1c(NC2=NCCN2)ccc2nccnc12 [Brimondine L-Tartrate] | 0.46 ± 0.032 |
| Cn1c(=O)c2nc[nH]c2n(C)c1=O [Theophylline monohydrate] | 0.461 ± 0.014 |
| CCCCOc1cc(C(=O)NCCN(CC)CC)c2ccccc2n1 [Dibucaine] | 0.452 ± 0.017 |
| COc1ccc(C(=O)CC(=O)c2ccc(C(C)(C)C)cc2)cc1 [Avobenzone] | 0.533 ± 0.076 |

| SMILES | growth |
| --- | --- |
| Cc1cc(-n2c(=O)[nH]c(=O)n(C)c2=O)ccc1Oc1ccc(SC(F)(F)F)cc1 [Toltrazuril] | 0.137 ± 0.043 |
| Cc1ccc(-c2cc(C(F)(F)F)nn2-c2ccc(S(N)(=O)=O)cc2)cc1 [Celecoxib] | 0.425 ± 0.11 |
| CCOc1ccc2ccccc2c1C(=O)N[C@@H]1C(=O)N2[C@@H]1SC(C)(C)[C@@H]2C(=O)O [Nafcillin sodium salt monohydrate] | 0.6426 ± 0.0049 |
| CN(C)CCN(Cc1ccccc1)c1ccccn1 [Tripelennamine hydrochloride] | 0.537 ± 0.091 |
| CC(C)(C)NC[C@H](O)COc1cccc2c1CCCC2=O [(-) -Levobunolol hydrochloride] | 0.613 ± 0.048 |
| CCOC(=O)O[C@]1(C(=O)OCCl)CC[C@H]2[C@@H]3CCC4=CC(=O)C=C[C@]4(C)[C@H]3[C@@H](O)C[C@@]21C [Loteprednol etabonate] | 0.473 ± 0.12 |
| CC(=O)NS(=O)(=O)c1ccc(N)cc1 [Sulfacetamide sodic hydrate] | 0.486 ± 0.053 |
| COc1ccc2[nH]c([S+]([O-])Cc3ncc(C)c(OC)c3C)nc2c1 (stereo not given) [Omeprazole] | 0.409 ± 0.01 |
| CNNCc1ccc(C(=O)NC(C)C)cc1 [Procarbazine hydrochloride] | 0.454 ± 0.01 |
| C[C@]12CC[C@H]3C(=CCc4cc(O)ccc43)[C@@H]1CCC2=O [Equilin] | 0.424 ± 0.0094 |
| COc1cnc(NS(=O)(=O)c2ccc(N)cc2)nc1 [Sulfameter] | 0.516 ± 0.12 |
| CN(C)CCOC(C)(c1ccccc1)c1ccccn1 (stereo not given) [Doxylamine succinate] | 0.51 ± 0.06 |
| CC[C@H](C)C(=O)O[C@H]1CCC=C2C=C[C@H](C)[C@H](CC[C@@H]3C[C@@H](O)CC(=O)O3)[C@H]21 [Mevastatin] | 0.41 ± 0.019 |
| Nc1ccc(O)c(C(=O)O)c1 [Mesalamine] | 0.554 ± 0.11 |
| C[C@]12CC[C@@H]3c4ccc(O)cc4CC[C@H]3[C@@H]1CC[C@@H]2O [Estradiol-17 beta] | 0.43 ± 0.017 |
| COc1ccccc1OCC(O)CN1CCN(CC(=O)Nc2c(C)cccc2C)CC1 (stereo not given) [Ranolazine] | 0.471 ± 0.068 |
| C[C@@H]1C[C@H]2[C@@H]3C[C@H](F)C4=CC(=O)C=C[C@]4(C)[C@@]3(Cl)[C@@H](O)C[C@]2(C)[C@H]1C(=O)COC(=O)C(C)(C)C [Clocortolone pivalate] | 0.477 ± 0.013 |
| CCc1c2c(nc3ccc(OC(=O)N4CCC(N5CCCCC5)CC4)cc13)-c1cc3c(c(=O)n1C2)COC(=O)[C@]3(O)CC [Irinotecan hydrochloride trihydrate] | 0.514 ± 0.052 |
| Clc1ccc2c(c1)CCc1cccnc1C2=C1CCNCC1 [Desloratadine] | 0.545 ± 0.014 |
| CN(C)C/C=C(/c1ccc(Br)cc1)c1cccnc1 [Zimelidine dihydrochloride monohydrate] | 0.445 ± 0.04 |
